# ± gives the standard deviation of the averaged measurements.
# Assays:
# Experiment in all cases: promoter activity interaction Z-score (Lux/OD deviation from empty-vector control); higher = stronger promoter induction by the compound
# [1] = tested on: E. coli BW25113 acrABp lux reporter
# Method in brief: (§1)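 Wild-type E. coli BW25113 and three single-gene deletion strains, each carrying a low-copy luxCDABE promoter reporter, were grown at 37°C in 40 µl LB Lennox per well of a 384-well plate. Every compound was applied at four 1:2 dilutions in biological duplicates, and OD600 and luminescence were read every 30 min for 12 h. Integration covered 0–8 h for wild type and 1–9 h for deletion strains, and wells under 10% of the median growth value were removed. Scores are Z-transformed residuals of growth-normalised luminescence fitted against a control.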
# [2] = tested on: E. coli BW25113 marRABp lux reporter
# Method in brief: as §1
# [3] = tested on: E. coli BW25113 micFp lux reporter
# Method in brief: as §1
# [4] = tested on: E. coli BW25113 ompFp lux reporter
# Method in brief: as §1
# [5] = tested on: E. coli BW25113 robp lux reporter
# Method in brief: as §1
# [6] = tested on: E. coli BW25113 soxSp lux reporter
# Method in brief: as §1
# [7] = tested on: E. coli BW25113 tolCp lux reporter
# Method in brief: as §1
# [8] = 28.4 µg/ml, genetic background: wild type
# [9] = 28.4 µg/ml, genetic background: ΔmarA
# [10] = 28.4 µg/ml, genetic background: Δrob
# [11] = 28.4 µg/ml, genetic background: ΔsoxS
# [12] = 56.8 µg/ml, genetic background: wild type
# [13] = 56.8 µg/ml, genetic background: ΔmarA
# [14] = 56.8 µg/ml, genetic background: Δrob
# [15] = 56.8 µg/ml, genetic background: ΔsoxS
# [16] = 113.7 µg/ml, genetic background: wild type
# [17] = 113.7 µg/ml, genetic background: ΔmarA
# [18] = 113.7 µg/ml, genetic background: Δrob
# [19] = 113.7 µg/ml, genetic background: ΔsoxS
# [20] = 227.3 µg/ml, genetic background: wild type
# [21] = 227.3 µg/ml, genetic background: ΔmarA
# [22] = 227.3 µg/ml, genetic background: Δrob
# [23] = 227.3 µg/ml, genetic background: ΔsoxS
smiles,measurement,setting,value
O=c1[nH]c(=O)c2[nH]c(O)nc2[nH]1 [Sodium urate],promoter activity interaction Z-score,[1]; [8],0.0607 ± 0.068
same,promoter activity interaction Z-score,[1]; [9],-0.691 ± 0.25
same,promoter activity interaction Z-score,[1]; [10],0.112 ± 0.14
same,promoter activity interaction Z-score,[1]; [11],-0.119 ± 0.36
same,promoter activity interaction Z-score,[1]; [12],0.0108 ± 0.15
same,promoter activity interaction Z-score,[1]; [13],-1.36 ± 0.16
same,promoter activity interaction Z-score,[1]; [14],0.00464 ± 0.19
same,promoter activity interaction Z-score,[1]; [15],-0.118 ± 0.35
same,promoter activity interaction Z-score,[1]; [16],0.121 ± 0.12
same,promoter activity interaction Z-score,[1]; [17],-1.18 ± 0.34
same,promoter activity interaction Z-score,[1]; [18],-0.0273 ± 0.041
same,promoter activity interaction Z-score,[1]; [19],-0.102 ± 0.19
same,promoter activity interaction Z-score,[1]; [20],0.0857 ± 0.087
same,promoter activity interaction Z-score,[1]; [21],-0.114 ± 0.23
same,promoter activity interaction Z-score,[1]; [22],0.315 ± 0.14
same,promoter activity interaction Z-score,[1]; [23],-0.127 ± 0.56
same,promoter activity interaction Z-score,[2]; [8],-0.098 ± 0.014
same,promoter activity interaction Z-score,[2]; [9],-0.367 ± 0.46
same,promoter activity interaction Z-score,[2]; [10],-0.0815 ± 0.3
same,promoter activity interaction Z-score,[2]; [11],-0.136 ± 0.38
same,promoter activity interaction Z-score,[2]; [12],-0.215 ± 0.019
same,promoter activity interaction Z-score,[2]; [13],-0.183 ± 0.45
same,promoter activity interaction Z-score,[2]; [14],-0.209 ± 0.11
same,promoter activity interaction Z-score,[2]; [15],-0.198 ± 0.26
same,promoter activity interaction Z-score,[2]; [16],0.0146 ± 0.11
same,promoter activity interaction Z-score,[2]; [17],-0.285 ± 0.48
same,promoter activity interaction Z-score,[2]; [18],-0.227 ± 0.062
same,promoter activity interaction Z-score,[2]; [19],-0.19 ± 0.33
same,promoter activity interaction Z-score,[2]; [20],-0.107 ± 0.15
same,promoter activity interaction Z-score,[2]; [21],0.16 ± 0.43
same,promoter activity interaction Z-score,[2]; [22],-0.0974 ± 0.043
same,promoter activity interaction Z-score,[2]; [23],-0.0308 ± 0.28
same,promoter activity interaction Z-score,[3]; [8],0.0581 ± 0.23
same,promoter activity interaction Z-score,[3]; [9],-0.118 ± 0.23
same,promoter activity interaction Z-score,[3]; [10],-0.0289 ± 0.19
same,promoter activity interaction Z-score,[3]; [11],0.0526 ± 0.22
same,promoter activity interaction Z-score,[3]; [12],0.0725 ± 0.02
same,promoter activity interaction Z-score,[3]; [13],-0.0713 ± 0.39
same,promoter activity interaction Z-score,[3]; [14],0.0271 ± 0.23
same,promoter activity interaction Z-score,[3]; [15],0.0688 ± 0.17
same,promoter activity interaction Z-score,[3]; [16],0.114 ± 0.09
same,promoter activity interaction Z-score,[3]; [17],-0.218 ± 0.078
same,promoter activity interaction Z-score,[3]; [18],-0.082 ± 0.13
same,promoter activity interaction Z-score,[3]; [19],0.0891 ± 0.29
same,promoter activity interaction Z-score,[3]; [20],0.0879 ± 0.087
same,promoter activity interaction Z-score,[3]; [21],-0.0859 ± 0.057
same,promoter activity interaction Z-score,[3]; [22],-0.12 ± 0.13
same,promoter activity interaction Z-score,[3]; [23],-0.223 ± 0.39
same,promoter activity interaction Z-score,[4]; [8],-0.0285 ± 0.013
same,promoter activity interaction Z-score,[4]; [9],-0.27 ± 0.27
same,promoter activity interaction Z-score,[4]; [10],-0.245 ± 0.31
same,promoter activity interaction Z-score,[4]; [11],0.0289 ± 0.054
same,promoter activity interaction Z-score,[4]; [12],0.162 ± 0.082
same,promoter activity interaction Z-score,[4]; [13],-0.186 ± 0.1
same,promoter activity interaction Z-score,[4]; [14],-0.168 ± 0.14
same,promoter activity interaction Z-score,[4]; [15],0.253 ± 0.42
same,promoter activity interaction Z-score,[4]; [16],0.31 ± 0.34
same,promoter activity interaction Z-score,[4]; [17],-0.874 ± 0.12
same,promoter activity interaction Z-score,[4]; [18],-0.0944 ± 0.13
same,promoter activity interaction Z-score,[4]; [19],0.241 ± 0.093
same,promoter activity interaction Z-score,[4]; [20],0.726 ± 0.41
same,promoter activity interaction Z-score,[4]; [21],0.504 ± 0.044
same,promoter activity interaction Z-score,[4]; [22],0.739 ± 0.45
same,promoter activity interaction Z-score,[4]; [23],0.654 ± 0.45
same,promoter activity interaction Z-score,[5]; [8],0.189 ± 0.027
same,promoter activity interaction Z-score,[5]; [9],-0.944 ± 0.38
same,promoter activity interaction Z-score,[5]; [10],-0.184 ± 0.64
same,promoter activity interaction Z-score,[5]; [11],0.198 ± 0.34
same,promoter activity interaction Z-score,[5]; [12],0.19 ± 0.1
same,promoter activity interaction Z-score,[5]; [13],-0.157 ± 0.22
same,promoter activity interaction Z-score,[5]; [14],0.189 ± 0.29
same,promoter activity interaction Z-score,[5]; [15],0.0419 ± 0.49
same,promoter activity interaction Z-score,[5]; [16],0.246 ± 0.37
same,promoter activity interaction Z-score,[5]; [17],-1.37 ± 0.15
same,promoter activity interaction Z-score,[5]; [18],-0.253 ± 0.052
same,promoter activity interaction Z-score,[5]; [19],-0.163 ± 0.39
same,promoter activity interaction Z-score,[5]; [20],0.613 ± 0.94
same,promoter activity interaction Z-score,[5]; [21],0.235 ± 0.099
same,promoter activity interaction Z-score,[5]; [22],0.286 ± 0.0035
same,promoter activity interaction Z-score,[5]; [23],1.01 ± 0.33
same,promoter activity interaction Z-score,[6]; [8],0.0961 ± 0.26
same,promoter activity interaction Z-score,[6]; [9],-0.0522 ± 0.15
same,promoter activity interaction Z-score,[6]; [10],0.0395 ± 0.24
same,promoter activity interaction Z-score,[6]; [11],-0.0315 ± 0.002
same,promoter activity interaction Z-score,[6]; [12],-0.0307 ± 0.019
same,promoter activity interaction Z-score,[6]; [13],-0.0796 ± 0.096
same,promoter activity interaction Z-score,[6]; [14],0.0954 ± 0.4
same,promoter activity interaction Z-score,[6]; [15],-0.135 ± 0.051
same,promoter activity interaction Z-score,[6]; [16],0.0999 ± 0.14
same,promoter activity interaction Z-score,[6]; [17],-0.0884 ± 0.18
same,promoter activity interaction Z-score,[6]; [18],-0.00479 ± 0.23
same,promoter activity interaction Z-score,[6]; [19],0.0412 ± 0.16
same,promoter activity interaction Z-score,[6]; [20],-0.0463 ± 0.28
same,promoter activity interaction Z-score,[6]; [21],-0.0252 ± 0.33
same,promoter activity interaction Z-score,[6]; [22],0.122 ± 0.45
same,promoter activity interaction Z-score,[6]; [23],-0.094 ± 0.097
same,promoter activity interaction Z-score,[7]; [8],0.639 ± 0.76
same,promoter activity interaction Z-score,[7]; [9],0.214 ± 0.76
same,promoter activity interaction Z-score,[7]; [10],-0.337 ± 0.13
same,promoter activity interaction Z-score,[7]; [11],0.0334 ± 0.15
same,promoter activity interaction Z-score,[7]; [12],-0.365 ± 0.23
same,promoter activity interaction Z-score,[7]; [13],-0.26 ± 0.17
same,promoter activity interaction Z-score,[7]; [14],0.0782 ± 0.61
same,promoter activity interaction Z-score,[7]; [15],-0.0978 ± 0.24
same,promoter activity interaction Z-score,[7]; [16],-0.0784 ± 0.044
same,promoter activity interaction Z-score,[7]; [17],-0.877 ± 0.12
same,promoter activity interaction Z-score,[7]; [18],-0.397 ± 1.1
same,promoter activity interaction Z-score,[7]; [19],0.132 ± 0.047
same,promoter activity interaction Z-score,[7]; [20],-0.0307 ± 0.037
same,promoter activity interaction Z-score,[7]; [21],-0.7 ± 0.17
same,promoter activity interaction Z-score,[7]; [22],1.21 ± 1.3
same,promoter activity interaction Z-score,[7]; [23],-0.0415 ± 0.19

# From the supplement of paper PMC12282887
